# In all, about 52,000 compounds went through this assay and about 1,700 (3.3%) were called active. For the sample, actives were picked, then their nearest neighbours and some compounds at random. A number with no mark means an inactive call. Rule as the data show it: active = survival mostly below about 52% (no sharp cut-off); inactive = mostly above about 56%.
# Tested on: Wild type
# Assay: S. aureus survival, RN4220 and DeltatarO strains – OD600, teichoic acid synthesis inhibitors, primary screen (AID 463173)
# Conditions: S. aureus RN4220 wild type/DeltatarO growth, OD600, 18 h, hits give low values, screened at 18.75 µg/mL (by protocol)
row,SMILES,survival
1,O=C(CSc1nnc(-c2ccc(S(=O)(=O)N3CCCC3)cc2)n1CC1CCCO1)NC1CC1 (configuration not stated),108%
2,COC(=O)c1sc(-c2ccccc2)cc1NC(=O)Nc1ccc(Cl)cc1,4% (active)
3,COC(=O)c1c(NC(=O)CS(=O)(=O)c2ccc(C)cc2)sc2c1CCCCC2,67%
4,CCC(=O)C1=C(c2ccc(F)cc2)N(C(=O)CC)n2cnnc2S1,133%
5,O=S(=O)(NCCSc1nnnn1-c1ccccc1)c1ccc(F)cc1,76%
6,CCOc1ccc(NC(=O)N2CCC(CN3CCCCCC3)CC2)cc1,111%
7,CC1CCN(C(=O)Cn2ncc3c4ccccc4n(Cc4ccc(Cl)cc4)c3c2=O)CC1,95%
8,O=C(NCc1cccc(F)c1)c1ccc2nc(CCc3ccccc3)oc2c1,71%
9,COc1ccc(C2C=C(c3ccc(Br)cc3)Nc3nnnn32)c(OC)c1 (configuration not stated),66%
10,Cc1c(Cl)cccc1NS(=O)(=O)c1ccc2[nH]cc(C(=O)NC3CCCC3)c(=O)c2c1,11% (active)
11,COc1ccc(OC)c(NC(=O)C2=C(C)C(=O)OC23CCCCCC3)c1,129%
12,CCOc1cccc(NC(=O)c2ccc(F)c(S(=O)(=O)N(CC)c3cccc(C)c3)c2)c1,82%
13,CCOC(=O)c1cccc2c1N[C@@H](c1ccc(F)cc1)[C@H]1CC=C[C@@H]21,12% (active)
14,CN(C)C(=O)C1Cc2ccccc2CN1S(=O)(=O)c1ccc(F)cc1 (configuration not stated),105%
15,Cc1nc2c(-c3ccccc3)c(C)[nH]n2c(=O)c1Cc1ccc(C(C)C)cc1,-5% (active)
16,CCc1ccc(NC(=O)Cn2nnc(C(=O)NCc3ccco3)c2N)cc1,94%
17,COc1cc(C)cc2oc(=O)c(CC(=O)NCCc3ccc(Cl)cc3)c(C)c12,118%
18,O=C(NCc1ccco1)c1ccc(COCC(F)(F)C(F)F)cc1,98%
19,CN(CC(=O)NCc1ccccc1)S(=O)(=O)c1ccc2[nH]c3c(c2c1)CCCC3,72%
20,O=C(Oc1ccccc1Cl)c1cc(-c2ccc3c(c2)OCCO3)on1,-7% (active)
21,Cn1cnc(S(=O)(=O)N2CCCC(C(=O)Nc3ccc(OC(F)(F)F)cc3)C2)c1 (configuration not stated),19%
22,Clc1ccc(CCNC(c2ccc(Cl)cc2)c2nnc(-c3ccccc3)o2)cc1 (configuration not stated),86%
23,CCc1ccccc1NC(c1nnc(-c2cccc(F)c2)o1)c1ccc(F)cc1Cl (configuration not stated),86%
24,CC(C)Oc1ccc(CNC(=O)c2ccc(NC(=O)N3CCSc4ncccc43)cc2)cc1,1% (active)

row,SMILES,survival
1,Cc1cccc(-c2nnc(SCC(=O)OC(C)C)n2C)c1,106%
2,CC(C)CNc1nc(NC(C)(C)C)nc(Oc2ccc(=O)n(-c3ccccc3)n2)n1,84%
3,COCCn1c(C)cc(O)c(C(c2ccccc2)N2CCN(C)CC2)c1=O (configuration not stated),87%
4,CCOC(=O)c1c(NC(C)=O)sc2c1CCC2,104%
5,CCOC(=O)CN(Cc1ccccc1)C(C(=O)NC1CCCCC1)c1ccc(C)cc1 (configuration not stated),-2% (active)
6,Cc1ccc(CN2CCCN(Cc3c(C)cc(C)cc3C)S2(=O)=O)cc1,63%
7,COc1ccc(OC)c(CNC(=O)c2ccc(-c3nc(CSc4ccccc4)c(C)o3)cc2)c1,129%
8,Cc1ccc2oc3c(c(=O)c2c1)C(c1cccc(O)c1)N(Cc1ccccc1Cl)C3=O (configuration not stated),82%
9,O=C(Nc1ccc(F)c(F)c1)c1cc(S(=O)(=O)NC2CCCCCC2)ccc1F,53%
10,COc1cc(NC(=O)Cn2c(-c3ccccc3)cc(C(C)=O)c2C)cc(OC)c1,92%
11,COc1cccc(CSc2nnc(-c3ccc(F)cc3)o2)c1,113%
12,COc1ccccc1C(=O)Nc1ccc(OCc2cc(=O)n3ccc(C)cc3n2)cc1,85%
13,Cn1cnc(S(=O)(=O)N2CCC(C(=O)NCc3ccc(Cl)cc3)CC2)c1,95%
14,COc1ccc(-c2nc3ccccc3o2)cc1NC(=O)CSc1ccc(Cl)cc1,73%
15,CC(C)N1CCc2nc(SCC(=O)Nc3cccc(F)c3)[nH]c(=O)c2C1,83%
16,CN(C)CCNC(=O)Cc1ccc(NC(=O)N2CCCCc3ccccc32)cc1,75%
17,Cc1cccc(C)c1NC(=O)CSc1nc2ncccc2o1,63%
18,Cc1cc(S(=O)(=O)N(C)CCc2ccccc2)ccc1-n1cnnn1,99%
19,CC(C)=CCc1c(O)cc(O)c2c1OC(c1ccccc1)CC2=O (configuration not stated),1% (active)
20,CCCCCCc1cc2cc(-c3nnc(-c4cccc(Cl)c4)o3)c(=O)oc2cc1O,72%
21,COc1ccccc1NC(=O)c1sc2cccc(Cl)c2c1Cl,71%
22,O=C(c1cccs1)N1CCCn2c1nc1ccccc12,106%
23,CN(C)c1ccc(C(CNS(=O)(=O)c2ccc(Br)cc2)N2CCCC2)cc1 (configuration not stated),68%
